Screening results (PubChem)
Pf Dd2 inh = inhibitors of Plasmodium falciparum Dd2 growth. AID 1347417. P. falciparum Dd2 growth, SYBR Green, 72 h. Potency, µM (titrated, usually from 28.9 µM), actives largely listed as inhibitors. hit rate 4.3% among 120,000; active = well fitted inhibition curve with a large enough effect; also: nearly all actives have a fitted effect of over 65% in size
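Infected erythrocytes (Dd2, 0.3% parasitemia, 2.5% hematocrit final) are added to compound in RPMI-1640/Albumax II medium, grown 72 h at 37C in low oxygen, then lysed with saponin/Triton-X containing SYBR Green and read by fluorescence.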
A number is an active result; – = inactive; [ ] = another dose, or the depositor's remark. Only a selection was taken, and hits are over-represented in it overall.

SMILES | Pf Dd2 inh
Cc1ccc(Cl)cc1N1CCN(C(=O)CCSCc2ccccc2F)CC1 | –
O=C(c1ccc2ccccc2n1)N1C[C@@H](CO)[C@H](c2ccccn2)C1 | –
CC(C)c1nc(-c2ccc(OC3CCNC3)cc2)no1 (stereo not given) | –[5.79 µM]
O=C(c1ccc(N2CC3CC(C2)[C@H]2CCCC(=O)N2C3)nc1)N1CCN(c2ccccc2)CC1 (stereo not given in full) | –
Cc1ccc(C(=O)N2CCn3c(nnc3-c3ccccc3)C2)cc1 | –
CCC(C)n1c(C(C)CC(=O)Cc2ccccc2)nc2cccnc21 (stereo not given) | –
Cc1ccc(-n2ncc(C(=O)NCCCN3CCCCC3)c2C2CCN(C(=O)OC(C)(C)C)CC2)cc1 | 10µM
Cc1cccc(C(=O)N2C[C@@H]3CCCN4CCC[C@@H]([C@H]34)[C@H]2CCCC(=O)NCC2CC2)c1 | –
CCCn1cc(S(=O)(=O)c2ccc(OC)cc2)c(=O)c2cc(F)c(N3CCCC(C)C3)cc21 (stereo not given) | 11µM
COc1ccc(CN2CCC(N3CCOCC3=O)CC2)cc1 | –
O=C(Cc1cccc(F)c1)NCc1nnc2cc(-c3nc(C4CC4)no3)ccn12 | –
Cc1ccc(NC(=O)NCCc2ncc(C)n2C2CCC2)cc1C | –
COc1ccc(-c2ccc(NS(=O)(=O)c3ccccc3Cl)cc2)nn1 | 11.2µM
CC[C@H]1CN(C(=O)C2CC2)CC[C@H]1CC(=O)N(C)CCC#N | –
Cc1nc2c(c(-c3ccc(O)cc3)n1)CN(Cc1ccsc1)CCC2 | –
CNC(=O)[C@@H]1C[C@H](n2cc(CNC(=O)Nc3ccc(C)c(Cl)c3)nn2)CN1 | –
COc1cccc(C2CNC(=O)c3nc(Cn4nc(C)c(C)c4C)[nH]c3C2)c1 (stereo not given) | 10µM
Cc1ccccc1CN1CCCC(CCNS(=O)(=O)C2CC2)C1 (stereo not given) | 10µM
CS(=O)(=O)Nc1ccc([C@H]2OCC(=O)N[C@@H]2CO)cc1 | –
COCCC(=O)N1CCC2(CC1)C(=O)N(C)c1ccccc12 | –
O=C(c1ccccc1)N1CCC(Cc2nc(C3CCOCC3)no2)CC1 | –
O=C(O)c1cc2c(s1)CN(C1CCCC1)C2 | –
O=C(Nc1cc(Cl)cc(Cl)c1)c1ccc(F)c(S(=O)(=O)N2CCc3ccccc32)c1 | 8.91µM
Cc1ccc(-n2ncc(C(=O)N3CCC(c4ccccc4)C3)c2C2CCN(C(=O)OC(C)(C)C)CC2)cc1 (stereo not given) | 11.2µM
Cc1ccc2c(CN3CCN(c4ccc(Cl)cc4)CC3)cc(=O)oc2c1 | –
SMILES | Pf Dd2 inh
Cc1ccc(C(=O)N2CCC(Oc3ccc(C(N)=O)cn3)CC2)cc1C | –
COCCN1Cc2[nH]nc(-c3cccc(COC)c3)c2CC1=O | –
CC(C)CCN(C)Cc1ccccc1C(F)(F)F | –
CO[C@H]1C(=O)N(C(C)C)[C@H]1C1CCN(C(=O)Nc2ccccc2F)CC1 | –
Cc1cc(C)n(CCC(=O)NCCc2noc(-c3ccccc3)n2)n1 | –
COCCN1Cc2nc(-c3cnn(Cc4ccccc4)c3)ccc2OCC1=O | –
CN1CCC(Oc2nccnc2N2CCOCC2)C1 (stereo not given) | –
CC(C)CS(=O)(=O)Nc1ccc([C@H]2OCC(=O)N[C@@H]2CO)cc1 | –
CC(=O)NC1(C)CCN(Cc2ccccc2-c2ccccc2Oc2ccccc2)C1 (stereo not given) | 5.01µM
CC(C)CC(=O)N1CCC2(CC1)C(=O)N(C)c1ccccc12 | –
COc1cccc(-c2ccc(C(=O)NCCCn3ccnc3C(C)C)cn2)c1 | –
CCOC(=O)C1(Cc2ccccc2C)CCCN(Cc2cnc(C)s2)C1 (stereo not given) | 11.2µM
CC1CCN(CCCNC(=O)CN2C(=O)CSc3ccc(S(=O)(=O)N4CCOCC4)cc32)CC1 | –
CN(Cc1cc(-c2cccs2)n[nH]1)C(=O)c1cn(CCN)nn1 | –
COc1ccc(-c2cc3ccc(O)c(CN4CCCC4)c3oc2=O)cc1 | 5.62µM
CCN1C(=O)C2(CCN(S(=O)(=O)c3ccc(Cl)cc3C)CC2)c2ccccc21 | 1µM
Cc1cccc(NC(=O)NC2CCN(C(=O)N3CC4CC(C3)[C@H]3CCCC(=O)N3C4)CC2)c1 (stereo not given in full) | –
CCCn1cc(S(=O)(=O)c2ccc(OCC)cc2)c(=O)c2cc(C)ccc21 | –
Cc1cccc(C)c1OCc1cc(C(=O)N(C)CCCC2CCCC2)no1 | –
Cc1ccccc1NC(=O)Cn1c(-c2cccc(Cl)c2)nc(C)c(CCO)c1=O | –
Cc1ccc2nc3n(c2c1)[C@@H](CNCc1ccccc1)COC3 | –
Cc1ccc(C(=O)Nc2cccc(C(=O)O)c2)cc1S(=O)(=O)N1CCCC1 | –
c1ccc(-c2nc3ncccc3[nH]2)nc1 | –
CCOc1ccc(NC(=O)c2c(C)oc3nc(C)nc(N4CCCC4)c23)cc1 | –
O=C1CC(c2ccccc2)N(C(=O)C2CC2)CCCN(C(=O)c2cc3ccccc3[nH]2)CCN1 (stereo not given) | 11µM
SMILES | Pf Dd2 inh
CCn1c(CN2CCC(C)CC2)nc2cc(NC(=O)c3cccc([N+](=O)[O-])c3)ccc21 | 6.3µM
Cc1ccc(-c2nccc(N3CCC(O)C3)n2)c(C)c1 (stereo not given) | –
COc1ccc(C2=C(C(C)=O)Sc3nnc(-c4ccccc4)n3N2C(C)=O)cc1 | –
Cc1ccccc1Cn1cc(-c2ccncc2)cc1C(=O)N1CCCC(C)C1 (stereo not given) | 10µM
Cc1cc(CNC(=O)[C@@H]2CCC[C@@H](NCC3CC3)CN(C)C(=O)C2)no1 | –
CCOc1cc(C2c3c(oc4cc(C)cc(C)c4c3=O)C(=O)N2CCO)ccc1O (stereo not given) | –
CCOc1ccccc1C1NC(=O)N(CC(=O)Nc2cccc(C#N)c2)C2=C1C(=O)OC2 (stereo not given) | –
COc1ccc2c(CNCc3cccs3)c(C(=O)O)n(Cc3ccc(C)cc3)c2c1 | –
COc1ccc(CNC(=O)c2nnn3cc(C)[nH]c(=O)c23)cc1 | –
O=C(NC[C@H]1O[C@@H]2C[C@@H](CC(=O)N3CCC(F)(F)C3)O[C@@H]2[C@@H]1O)Nc1ccc(F)cc1 | –
O=C(NC1CCN(c2cc(-c3ccc(Cl)cc3)[nH]n2)C1)c1ccc2[nH]ccc2c1 (stereo not given) | –
CNC(=O)[C@@H]1C[C@H](n2cc(-c3ccc(CN4CC[C@@H](O)C4)cc3)nn2)CN1 | –
O=C(c1nccs1)c1cccnc1N1CCNCC(O)C1 (stereo not given) | –
COCCN1CC(C(=O)N(C)Cc2cc(Cl)ccc2OC)CCC1=O (stereo not given) | –
Cc1cnc(CCNC(=O)c2ccnn2C)n1C1CC1 | –
COc1ccc(-c2ccc(C(=O)N[C@H](c3ccccn3)C3CC(O)C3)o2)cc1 (stereo not given in full) | –
Oc1cc(-c2cccc(Cl)c2)cc2c1OCCN(c1cc(C3CC3)ncn1)C2 | –
CN(Cc1ccc(-n2cccn2)cc1)C(=O)c1ccccc1C1CCNC1 (stereo not given) | –
O=C(c1ccccc1F)N1CCC2(CC1)C(=NC1CCCCC1)NC(=O)N2c1cccnc1 | –
COc1ccc(CNC(=O)N2CCC(c3noc(-c4ccccc4)n3)C2)cc1 (stereo not given) | –[5.79 µM]
